# Screening results from PubChem.
# In the library only some 19% were active in any assay of this set; here they are far more common.
# uPA surface inh – inhibitors of cell surface uPA generation | 330,000 compounds, 0.31% hits | Potency, µM (top dose mostly 38.3 µM), without a hit: at the highest dose activity change, negative = inhibition, most hits filed as inhibitors | AID 540303 | cell surface uPA generation assay, qHTS; active = well fitted inhibition curve with a large enough effect; inconclusive = small, poorly fitted or top-dose-only effect; inactive = no such curve, though single readings can be large or run the other way; tested in mouse RAW 264.7 cells; also: potency is read from the fitted curve at half-maximal effect; nearly all actives have a fitted effect of over 55% in size
# HT1080-NT tox – kills 2HG-producing HT-1080-NT fibrosarcoma cells | Potency, µM (titrated, usually from 46.1 µM), for inactives: at the top dose activity, negative = less viability, usual class: cytotoxic | 360,000 compounds, 1.6% hits | HT-1080-NT fibrosarcoma viability, CellTiter-Glo ATP luminescence, 48 h;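 also: NT is the 2HG producing partner of a matched IDH1 knockdown line; potency is read from the fitted curve at half-maximal effect; 0% = DMSO-treated cells and -100% = media-only wells without cells; nearly all actives have a fitted effect of over 55% in size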
#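 HT-1080-NT; 750 cells/well; 5% FBS RPMI; 48 h compound, 37 degrees C; CellTiter-Glo luminescence; curve fitting and curve-class assignment.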
# HT1080 IDH1KD tx – HT-1080 IDH1 knockdown cell toxicity (counter line). HT-1080 IDH1 knockdown viability, ATP luminescence, 48 h. Potency, µM (top dose mostly 46.1 µM), for the others: at the top dose activity, negative = toxicity, usual class: cytotoxic. 360,000 compounds, 2% hits. AID 686971;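 also: potency is read from the fitted curve at half-maximal effect; 0% = DMSO wells and -100% = cell-free medium wells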
#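 Cytotoxicity counter-line: IDH1KD HT-1080, 48 h, CellTiter-Glo. Curves classed by r2, magnitude and activity.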
# DT40 TDP1 CPT – DT40-hTDP1 cell growth loss with CPT; 420,000 compounds, 12% hits; AID 686979; chicken DT40 Tdp1-/-;hTDP1 cells + 20 nM CPT, ATP luminescence, 48 h; Potency, µM (doses to about 46.2 µM), for inactives: at the top dose activity change, negative = growth inhibition, usual class: inhibitors; also: potency is read from the fitted curve at half-maximal effect; nearly all actives have a fitted effect of over 55% in size
#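 Chicken DT40 Tdp1-/- cells complemented with human TDP1, 400 cells/well, exposed to compounds plus 20 nM camptothecin for at least 48 h at 37 C; viability read as ATP content by CellTiter-Glo luminescence.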
# IL1B secr inh – inflammasome signaling inhibition, IL-1 beta readout; activity change, % at 57.5 µM; 360,000 compounds, 4.7% hits; THP-1 LPS/ATP IL-1B secretion, AlphaLISA, 16 h; stronger effect = lower value; in the data active = activity change below about -50%; inconclusive = mostly about -30% to -49%
#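 Secreted IL-1B measured by AlphaLISA bead assay after 16 h compound exposure of THP-1 cells; compounds (final up to 57.5 uM) added 1 h before LPS (250 ng/mL) and ATP (1.25 mM) stimulation; lower signal means less secretion.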
# TDP1 cell noCPT – qHTS for Inhibitors of human tyrosyl-DNA phosphodiesterase 1 (TDP1): qHTS in cells in absence of CPT; DT40 Tdp1-/- hTDP1 cells, no CPT, ATP luminescence, 48 h; Potency, µM (series often up to 46.2 µM), for the others: at the top dose activity change, negative = growth inhibition, most hits filed as inhibitors; 420,000 compounds, 15% hits; also: potency is read from the fitted curve at half-maximal effect; nearly all actives have a fitted effect of over 55% in size
#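 Growth kinetics read by CellTiter-Glo luminescence after ≥48 hr at 37 °C. Cells: DT40 Tdp1-/- stably carrying human TDP1, 400 per well, compound exposure in the absence of CPT (DMSO vehicle).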
# * marks the source's active call; other numbers are inactive results; u = inconclusive; x = not tested or not shown; [ ] = another dose, or the depositor's remark. Unless noted, calls follow the shape of the dose curve; as a rule, active = well fitted curve in the direction sought with a large enough effect; inconclusive = small, poorly fitted or top-dose-only effect, or another doubt; inactive = no such curve, though single readings can be large; an effect the other way counts as inactive or inconclusive. Unless noted, % is scaled to controls: 0 for no effect and ±100 for the full control effect.
SMILES,uPA surface inh,HT1080-NT tox,HT1080 IDH1KD tx,DT40 TDP1 CPT,IL1B secr inh,TDP1 cell noCPT
CC1(C)CCCN(C(=O)c2ccc3c(c2NCCO)C(=O)c2ccccc2C3=O)C1,-6%,-10%,-9%,u,-65*,u
CSc1nc2cc(S(=O)(=O)N3CCCCC3)ccc2s1,-3%,-12%,-17%,u,-17,23µM*
O=C(CCN1CCCCC1)NNC(=S)NC(=O)c1ccc(Br)cc1,-4%,-21%,-19%,u,3,u
CC1CCC(C(=O)NC(C(=O)N2CCN(c3ccccn3)CC2)C(C)C)CC1 (centres undefined),4%,4%,u,-29%,50,u
CC(C)(C)c1ccc(/C=N/NC(=S)NCc2ccccc2)cc1,-5%,-1%,9%,u,35,u
O=C(Cn1nnc2sc3c(c2c1=O)CCCC3)Nc1ccc(F)c(Cl)c1,x,x,x,u,x,-17%
COc1cccc(/C=C/c2nccc3ccccc23)c1OC,x,x,x,u,x,16µM*
COc1ccccc1NS(=O)(=O)c1cc(NC(=O)c2ccc(Cl)nc2)ccc1Cl,-9%,u,u,9.2µM*,-63*,7.3µM*
CCC(=O)N1CCN(c2ccccc2NC(=O)COc2ccccc2Cl)CC1,-3%,-20%,-2%,23µM*,9,u
CC(C)CCNC(=O)[C@@H](Cc1ccccc1)NC(=O)CC[C@H]1O[C@@H](n2ccc(=O)[nH]c2=O)[C@H](O)[C@@H]1O,x,20%,5%,2%,16,1%
N=c1c2c(ncn1Cc1ccco1)Oc1c(ccc3ccccc13)C2c1ccccc1 (centres undefined),-12%,16µM*,u,u,u,u
Cc1ccc2c(c1)sc(-c1ccc(N(C)C)cc1)[n+]2C,u,-28%,u,0.037µM*,u,0.018µM*
O=C(Cn1nnc(-c2ccccc2NC(=O)c2ccccc2F)n1)NC1CCCC1,-3%,u,9%,0%,-7,-14%
COc1ccc(OC)c(NC(=O)C(C)Oc2ccc(Br)cc2)c1 (centres undefined),-2%,1%,-5%,-3%,1,-20%
CC(C)CCCC(C)C1CCC2C3CC=C4CC(=O)CC[C@@]4(C)C3CC[C@@]12C (some centres undefined),x,x,x,4%,x,-1%
CC1=CCC2COC(c3ccc[n+](Cc4ccccc4)c3)C1C2 (centres undefined),-5%,-27%,-25%,3.7µM*,-7,2.9µM*
Cc1ccc2nc(N(CCCN(C)C)C(=O)c3ccc(S(=O)(=O)N4CCOCC4)cc3)sc2c1,u,-15%,-13%,-26%,-13,-11%
COCCNC(=S)N/N=C(\C)c1ccc(Cl)s1,-1%,u,0%,u,-96*,21µM*
CCc1ccccc1NC(=O)Cn1nc(N2CCN(c3ccccc3OC)CC2)ccc1=O,x,x,x,u,x,13µM*
Cc1ccc(N2CCN(/N=C/c3sccc3C)CC2)cc1,x,4%,7%,-18%,-16,-29%
COc1ccc(N2CCN(C(c3ccccc3)c3nnnn3C(C)(C)C)CC2)cc1 (centres undefined),x,8%,6%,-6%,-15,u
Cc1noc(C)c1S(=O)(=O)N(C)C[C@H]1Oc2ccc(NC(=O)NC3CCCCC3)cc2C(=O)N([C@H](C)CO)C[C@@H]1C,2%,28%,5%,u,-9,-4%
O=C(c1ccco1)N1CCCC(c2nc3c(nnn3Cc3c(Cl)cccc3Cl)c(=O)[nH]2)C1 (centres undefined),-3%,-12%,u,u,19,u
CN1CCN(C(=O)CSc2nc(-c3cccs3)cc(-c3cccs3)c2C#N)CC1,4%,-21%,-14%,u,-28,18µM*
CC1CCCN(c2ncnc3c2nnn3C)C1 (centres undefined),x,x,x,-13%,x,-17%
SMILES,uPA surface inh,HT1080-NT tox,HT1080 IDH1KD tx,DT40 TDP1 CPT,IL1B secr inh,TDP1 cell noCPT
CCN(CC)S(=O)(=O)c1ccc2c(c1)nc(CCC(=O)Nc1ccccc1Cc1ccccc1)n2CC,u,-8%,-27%,21µM*,-14,23µM*
O=C(CCc1ccccc1)c1nnc(-c2ccccc2)o1,-2%,-5%,26%,4%,-53*,u
O=C(CSc1nc2ccccc2c(=O)n1Cc1ccco1)c1ccccc1,-8%,-20%,u,16µM*,-11,21µM*
Oc1ccc(Cl)cc1CNc1cnc2ccccc2c1,-6%,-24%,u,u,-10,29µM*
CCOC(=O)c1ccc(N2C(=O)c3[nH]nc(-c4ccc(OC)cc4)c3C2c2ccccc2Cl)cc1 (centres undefined),x,x,x,18µM*,x,23µM*
O=C(N/N=C/c1ccc(-c2cccc(C(F)(F)F)c2)o1)c1ccccc1Br,-18%,-19%,u,-29%,-13,u
O=C(c1cnc(N2CCCCC2)c2ccccc12)N1CCN(c2ccc(F)cc2)CC1,x,x,x,23µM*,x,16µM*
COc1ccccc1CCn1c(=O)c(-c2ccc(F)cc2)nc2cncnc21,x,x,x,8%,x,0%
O=C(NCC1(c2ccccc2)CCOCC1)c1cccs1,7%,22%,12%,3%,7,-18%
COc1ccc(S(=O)(=O)N2CCC3(CC2)OCCN3S(=O)(=O)c2cccs2)cc1OC,-7%,-11%,-16%,u,0,u
O=C(Nc1ccc(Cl)cc1)c1ccc(-n2cncn2)c([N+](=O)[O-])c1,0%,22%,0%,u,0,16µM*
CCCC[C@@H]1CNC(=O)C(=O)N1CCc1cccc(F)c1,x,-13%,-3%,u,x,-17%
CCCCN(C)S(=O)(=O)c1ccc(C(=O)Nc2nnc(-c3ccco3)o2)cc1,-10%,-21%,u,7.3µM*,20,6.5µM*
COc1ccc(NC(=O)CN(C)C2=NS(=O)(=O)c3ccccc32)cc1Cl,3%,6%,8%,-18%,-6,-5%
O=c1c(N2CCN(c3cccc(C(F)(F)F)c3)CC2)csc2ccccc12,x,x,x,21µM*,x,26µM*
COc1ccc(CCC(=O)NCCS(=O)(=O)N2CCN(c3ccccc3)CC2)cc1,11%,-2%,-8%,u,-6,u
Cc1ccc(S(=O)(=O)NCC2CCC(C(=O)NCCc3ccc(Cl)cc3)CC2)cc1 (centres undefined),x,x,x,-5%,x,1%
